# Laboratory results reported in PubChem BioAssay (NCI).
# About 79,000 compounds went through this panel and 15% of them were active in at least one assay; those are over-represented in the sample as a whole. Unmarked numbers belong to inactive results. Activity calls are given as the source filed them. Rule as the data show it: active = growth inhibition above about 70%; inactive = the rest.
# Experiments:
# [1] = NCI Yeast Anticancer Drug Screen. Data for the rad50 strain (AID 155);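 also: 0% = growth of vehicle-only cultures of the same strain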; details: S. cerevisiae rad50 strain growth inhibition; at 50.0 µM; stronger effect = higher value
# How it was run: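 A DNA repair-deficient yeast mutant serves as the test organism; compound-induced growth inhibition is calculated against vehicle-treated cells.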
# [2] = NCI Yeast Anticancer Drug Screen. Data for the mec2-1 strain (AID 157); details: S. cerevisiae mec2-1 strain, at 50.0 µM, stronger effect = higher value
# How it was run: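 Yeast mec2-1 mutant treated with compound. Readout: growth inhibition vs vehicle controls.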
# [3] = NCI Yeast Anticancer Drug Screen. Data for the sgs1 mgt1 strain (AID 161);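 also: 0% = growth of cultures given vehicle only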; details: S. cerevisiae sgs1 mgt1 strain, at 50.0 µM, stronger effect = higher value
# How it was run: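 Genetically altered yeast, compound exposure, growth inhibition relative to vehicle.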
# [4] = NCI Yeast Anticancer Drug Screen. Data for the cln2 rad14 strain (AID 165);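 also: 0% = growth equal to vehicle treated cultures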; details: S. cerevisiae cln2 rad14 strain, at 50.0 µM, stronger effect = higher value
# How it was run: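 cln2 rad14 yeast strain; compound exposure; growth inhibition read vs vehicle controls.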
# [5] = NCI Yeast Anticancer Drug Screen. Data for the bub3 strain (AID 167); details: S. cerevisiae bub3 mutant strain, at 50.0 µM, stronger effect = higher value
# How it was run: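 Inhibition values come from growth of compound-treated mutant yeast normalised to vehicle-treated controls.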
# [6] = NCI Yeast Anticancer Drug Screen. Data for the mlh1 rad18 strain (AID 175); details: S. cerevisiae mlh1 rad18 strain growth inhibition; at 50.0 µM; stronger effect = higher value
# How it was run: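 Yeast w/ defined DNA-repair lesions; compound exposure; growth vs vehicle controls → % inhibition.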
Structure (SMILES),growth inhibition [1] [%],growth inhibition [2],growth inhibition [3],growth inhibition [4],growth inhibition [5],growth inhibition [6]
CCOC(=O)c1cc2c(C(=O)c3ccc([N+](=O)[O-])cc3)c(C(C)=O)ccc2[nH]1,3.15,-0.45%,-1.2%,-3.55%,19%,-45.6%
CCC(SC)C(=O)N(C)c1ccccc1 (configuration not stated),-8.5,-15.3%,1.25%,-10.3%,-13.1%,-3%
CC1(C)OC12C=CC1C2C2CCC1C21OC1(C)C (configuration not stated),8,8.7%,-2.85%,20.1%,-7.3%,-14.6%
O=c1[nH]c(=S)c2cncnc2n1C1OC(CO)C(O)C1O (configuration not stated),15.8,11.8%,-6.6%,10.2%,-28.3%,-26.4%
CCOC(=O)N1C/C(=C\c2ccccc2)C(=O)/C(=C/c2ccccc2)C1,-6.85,0.6%,-12.3%,19.6%,9.15%,72.2% (active)
CC1(C)OCC(C2OC(C)(C)OC2C(CO)Nc2ccc([N+](=O)[O-])cc2[N+](=O)[O-])O1 (configuration not stated),53,21.4%,59.1%,41.4%,11.2%,49.1%
COC1OC2COC(c3ccccc3)OC2C(OS(=O)(=O)c2ccc(Br)cc2)C1OS(=O)(=O)c1ccc(Br)cc1 (configuration not stated),-10.5,13.7%,-1.3%,-14.7%,-11.8%,21.6%
CCOP(=O)(CCP(=O)(CCP(=O)(OCC)OCC)CCP(=O)(OCC)OCC)OCC,-8.05,2.5%,-8.05%,-30.2%,-1.55%,-9.2%
CC12CCC3c4ccc(OC(=O)C56C=CC(=O)C5C5C=CC6CC5)cc4CCC3C1CCC2=O (configuration not stated),11.6,-16.8%,-2.2%,16.1%,-4.05%,0.05%
CCOC(CN=CC1CCC=CO1)OCC (configuration not stated),10.9,-5.35%,2.85%,-1.55%,-1.5%,6.65%
CC(C)OC(CCCl)c1ccccc1 (configuration not stated),-6.4,-45.5%,-4.85%,5.6%,-23.7%,3.1%
CC(C)C(CCN1CCCC1(C)C)(C(N)=O)c1ccccc1 (configuration not stated),-4.85,-12.6%,-4.2%,-34%,9.6%,7.75%
CC12CCC3=C(CCc4cc(O)ccc43)C1CCC2=O (configuration not stated),-4.8,9.75%,5.8%,-34.5%,-7.95%,4.4%
CC(Br)CCc1ccccc1Br (configuration not stated),3.95,-8.9%,-2.95%,-39.5%,19.9%,10.7%
S=C(Cc1ccc2ccccc2c1)N1CCOCC1,29.4,1.95%,-2.1%,23.6%,30.4%,12.9%
O=C(Oc1ccco1)c1ccc([N+](=O)[O-])cc1,2.55,0.6%,-4.7%,-17.2%,0.1%,-9.8%
O=c1ccn(-c2ccccn2)c(=O)n1-c1ccccn1,18.9,-15.9%,2.95%,24.3%,-6.35%,-31.8%
CCOC(=O)C(C)C1CCCc2c(C)ccc(C)c21 (configuration not stated),-8.25,9.6%,1.25%,-1.8%,8.5%,2.7%
O=C(Nc1ccc(C(F)(F)F)cc1)NC(F)(F)F,-61.1,-6.7%,-38.1%,-16.6%,-3.65%,-46.3%
CC1CC(=O)C(CCC#N)=C(O)C1 (configuration not stated),4.85,-14.2%,-8.15%,-9.9%,5.55%,4.95%
CCOC(=O)c1[nH]c(C)c(C(=O)OC(C)(C)C)c1C,4.55,14.8%,0.35%,10.4%,-4.65%,0.45%

Structure (SMILES),growth inhibition [1] [%],growth inhibition [2],growth inhibition [3],growth inhibition [4],growth inhibition [5],growth inhibition [6]
CCOC(=O)CC1(C)OCCO1,31.9,11.4%,8.95%,21.8%,21.3%,28%
O=C1c2cccc3c(Br)ccc(c23)C(=O)N1CCCN1CCOCC1,63.5,77.7% (active),80.2% (active),86.7% (active),92.5% (active),60.2%
Cn1cnc2nc(N)[nH]c(=O)c21,37.2,6.45%,2.5%,-14.4%,-0.95%,13.7%
CC(=O)Oc1cc(C=O)ccc1O,0.75,6.7%,-3.3%,1.65%,-7.25%,-7.6%
CN(C)/C=C(/N=C(C#N)C#N)C1OCCO1,4.1,8.55%,-2.55%,-27.1%,3.8%,-1.7%
Cc1sc2ccnc(C)c2c1S(=O)(=O)O,5.3,9.95%,-9.95%,-3.5%,15.2%,-12.4%
CC(=O)OC1Cc2ccccc2C(OC(C)=O)Cc2ccccc21 (configuration not stated),29.6,7.4%,-1.25%,1.6%,18.4%,0.05%
N#CCC(=O)N1CCCCCCC1,20.4,-8.9%,2.7%,0%,6.05%,0%
CC(SC(=S)N1CCOCC1)C(=O)O (configuration not stated),2.65,-6.8%,-1.6%,-4.8%,-6.05%,-7.6%
O=C(Oc1ccc([N+](=O)[O-])cc1)C1CCCN1C(=O)OCc1ccccc1 (configuration not stated),-6.55,-13.7%,7.55%,8.5%,7.2%,0.15%
CC12CCCC=C1C(C)(C)C(O)CC2 (configuration not stated),3.45,1.7%,2.95%,7.3%,-26.8%,0.8%
CCC(/C=N/Nc1ccc([N+](=O)[O-])cc1[N+](=O)[O-])(CC)CC,-2.85,-8.75%,-6.25%,0.25%,-2.85%,6.8%
COc1cc2c(cc1OC)C1=Cc3cc(OC)c(OC)cc3C(C)N1C=C2 (configuration not stated),6.15,-6.3%,-26.6%,-18.6%,-23.9%,-16.7%
O=C(O)c1ccccc1C(=O)c1ccc(Br)cc1,8.4,-20.7%,10.8%,14.6%,-3.45%,10.1%
O.O.O=c1[nH]cc(CO)c(=O)[nH]1.[NH2-].[NH2-].[Pt+2],14.1,-1.15%,14.5%,16.6%,0.45%,4.25%
CC(NC(=O)CNP(=O)(c1ccccc1)c1ccccc1)C(=O)NC(Cc1ccccc1)C(=O)OCc1ccccc1 (configuration not stated),9.8,4.3%,20.1%,-4.5%,-9.55%,30.1%
O=C(O)c1ccc(O)cc1,14.3,44.7%,-0.9%,2.45%,1.7%,21.9%
COc1cccc(C2c3cc4c(cc3OC(C)(N3CCCC3)C2C)OCO4)c1OC (configuration not stated),-4,-4.7%,-4.8%,-4.25%,-13.5%,12.1%
CC1(C)COCOC1c1ccccc1 (configuration not stated),-6.2,11.3%,-21.4%,-11.8%,-1%,6.4%
O=C(Nc1ccc(Cl)c(Cl)c1)C(=O)Nn1c(=S)[nH]c2ccccc2c1=O,-4.05,-16.4%,2.8%,-1.5%,-0.8%,0.65%
CCCCCCCCCCCCCCCc1ccc([N+](=O)[O-])c(O)c1,-2.25,33.5%,7.1%,-8.75%,51.7%,35.9%
